Among the data in PubChem BioAssay (NCI) are growth values, retold here.

This is part of a sample that, as a whole, favours compounds with a hit. Of some 83,000 tested, about 20% had one in any assay.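 Compound tested at a single concentration for 48 hours in 96-well plates; a percent growth value below 10 was scored as active.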 Values without a mark were called inactive. Calls of active or inactive are those of the source.

Assay in all cases: NCI-60 one-dose screen, 48 h (100 = growth as untreated, 0 = no growth, -100 = all killed)
Holding throughout (settings): 10 µM unless noted

The test system of test [1] is OVCAR-8 ovarian.
Test [2] deals with OVCAR-5 ovarian.
Test [3] deals with OVCAR-4 ovarian.
In test [4] the test system is SK-OV-3 ovarian.
The test system of test [5] is IGROV1 ovarian.
The subject of test [6] is OVCAR-3 ovarian.
In test [7] the test system is HS 578T breast.
The subject of test [8] is NCI/ADR-RES ovarian.
Test [9] has as its system T-47D breast.
Test [10] relates to BT-549 breast.
In test [11] the test system is MDA-MB-435 melanoma.
In test [12] the test system is SW-620 colon.
Test [13] concerns MCF7 breast.
Test [14] relates to HCT-116 colon.
Test [15] relates to HCC-2998 colon.
Test [16] concerns KM12 colon.
The test system of test [17] is RPMI-8226 leukemia.

Regarding `COc1cc(C2CC(c3ccc(SC)cc3)=NN2C(C)=O)cc(OC)c1OC` (stereo not given), the growth in test [1] is 80.3%; in test [2], 100%; in test [3], 93.8%; in test [4] it was 89%; in test [5], 53.8%; in test [6], 21.7%. The growth in [7] was 79.7%; in test [8], 24.4%; in test [9] it was 72.1%; in test [10], 36.4%; in test [11], -28.5% (active); in [12], 38.5%. The growth in test [13] was 41.9%; in [14] it was 41.5%; in test [15] it was 61%; in [16] it was 39.4%.
On to `Cn1cc(-c2cc3ncnc(Nc4ccc(CC(=O)Nc5cc(C(C)(C)C)on5)cc4)c3s2)cn1`, for which the growth was 40.7% in test [1]; 61.6% in [2]; 34.7% in [3]; 10.4% in test [4]; 11.1% in [5]; 36.6% in test [6]. The growth was 15.6% in [7]; 60.6% in test [8]; 30.7% in [9]; 52.5% in test [10]; 40.7% in test [11]; 38.8% in [12]. In addition, the growth is 41.5% in [13], 21.8% in test [14], 99.1% in test [15] and 19.1% in [16].
As to `O=C1c2cccc3cccc(c23)C(=O)N1N1C(=O)c2cccc3c(NC4CCCCC4)ccc(c23)C1=O`, the growth in [1] was 96.2%; in test [2], 90.6%; in test [3] it was 96.8%; in [4], 92.1%; in [6], 105%; in [7], 103%. The growth was 95.4% in [8]; 88.4% in test [9]; 97.8% in test [10]; 102% in test [11]; 98.7% in [12]; 88.8% in test [13]. Further, the values for the growth in test [14], in test [15] and in [16] were 98.9%, 108% and 99.5%, respectively.
In the case of `Cc1cc(-c2cc(C)c(N)cc2C)c(C)cc1N`, the growth was 103% in test [1]; 97.2% in [2]; 117% in test [3]; 95.7% in [4]; 107% in [6]; 107% in test [7]. Also, the growth in test [8] is 100%; in test [9], 90.4%; in test [10] it was 92.3%; in test [11], 6.88% (active); in test [12], 100%; in test [13], 80.7%. Moreover, the figures for the growth in [14], in test [15] and in [16] were 78.8%, 104% and 75.2%, respectively.
With `O=C(O)CCC/C=C\C[C@H]1C=CC(=O)/C1=C/C[C@@H](O)CCc1cccc(C(F)(F)F)c1`, the growth in test [1] was 10.3%; in test [2], 8.7% (active); in test [3] it was 32.8%; in test [4], 44.3%; in [6], -36.1% (active); in test [7], 37.6%. Moreover, the growth in test [8] was 5.22% (active); in test [9], 21.4%; in test [10] it was 5.1% (active); in test [11], -53.5% (active); in [12], -35.8% (active); in [13], 11%. In addition, the growth in test [14] was -66.4% (active); in test [15], -84.4% (active); in test [16] it was -47% (active).
On to `CC1Cc2c(ncn3c(-c4ccc(F)cc4)nnc23)N(C)c2ccccc21` (stereo not given), for which the growth in [1] was 57.1%; in test [2], 78%; in [3], -66.2% (active); in test [4], 76.3%; in test [6], 6.26% (active); in [7], 26.1%. Moreover, the growth in test [9] is 35.1%; in test [10], 80.1%; in test [11] it was 59.2%; in test [12], 36.2%; in test [13] it was 52.2%; in test [14] it was 86%. Moreover, the values for the growth in [15] and in test [16] were 80.3% and 72.2%, respectively.
As for `O=C1CCC/C=C\C[C@H]2C=CC(=O)/C2=C/C[C@H](CCc2cccc(C(F)(F)F)c2)O1`, the growth in [1] is 5.51% (active); in [2] it was -16.9% (active); in test [3] it was 12.8%; in test [4], -34.9% (active); in test [6], -65.8% (active); in [7] it was 14.3%. Moreover, the growth in test [8] is 1.09% (active); in [9], -28% (active); in [10] it was -29.3% (active); in test [11], -42.1% (active); in test [12], -32% (active); in test [13], -6.2% (active). The growth in [14] was -82% (active); in [15] it was -74.4% (active); in [16], -63.5% (active).
Turning to `Cc1ccc(-c2nc(N3CCN(CC(=O)Nc4ccc(Cl)c(C(F)(F)F)c4)CC3)c3ccccc3n2)cc1`, the growth in test [1] was 88.9%; in test [2], 89.9%; in [3], 102%; in test [4] it was 84.7%; in [6] it was 102%; in test [7] it was 97.2%. In addition, the growth was 86.5% in test [8]; 74.7% in [9]; 94.2% in test [10]; 94.6% in test [11]; 91.7% in test [12]; 74.7% in test [13]. For the same compound, the growth in test [14] was 79.2%; in test [15], 112%; in test [16], 94.2%.
Turning to `CCCCCCNC(=O)Oc1ccc(/C(=C(\C)c2ccc(Cl)cc2)c2ccc(OCCN3CCCCC3)cc2)cc1`, the growth is 17.7% in [17]; 72% in [2]; 36.7% in [3]; 56.3% in test [4]; 54.8% in [5]; 58.4% in test [6]. The growth in [7] was 65.2%; in test [8], 63.5%; in [9], 29.1%; in [10], 64.4%; in test [11], 52.6%; in test [12], 7.33% (active). Further, the growth is 7.75% (active) in [13], 6.05% (active) in test [14], 62.9% in test [15] and 36.5% in test [16].
With `COc1ccc(N)c(N)c1`, the growth is 108% in [1]; 110% in test [2]; 103% in [3]; 96.9% in test [4]; 107% in test [5]; 125% in test [6]. The growth was 110% in test [7]; 92.6% in test [9]; 88% in test [10]; 101% in [11]; 109% in test [12]; 60.2% in test [13]. The figures for the growth in test [14], in test [15] and in test [16] were 96.1%, 92.7% and 101%, respectively.
Turning to `COc1ccc2nc(NC(=O)c3cccnc3Nc3ccc(S(N)(=O)=O)cc3)sc2c1`, the growth in test [1] was 97.1%; in test [2] it was 102%; in test [3] it was 81.7%; in test [4], 116%; in test [5], 134%; in [6], 98.9%. Further, the growth was 96.7% in test [7]; 104% in test [8]; 84.6% in test [9]; 84.7% in test [10]; 91.5% in [11]; 109% in test [12]. Moreover, the growth was 110% in test [13], 93.5% in [14], 114% in test [15] and 97.8% in test [16].
Take `COc1ccc(-c2cc(-c3ccc(Cl)cc3)c(C#N)c(=O)n2CCCCCC(=O)Nc2ccccc2N)cc1`: the growth in [1] was 29.8%; in test [2], 52.2%; in test [3] it was 54.7%; in [4], 63.6%; in [5], 37.6%; in test [6] it was 58.3%. Moreover, the growth in [7] was 70%; in test [8] it was 33.3%; in test [9], 18.6%; in test [10], 58.4%; in test [12], 42.4%; in [13] it was 31%. In addition, the growth in [14] was 22.5%; in test [15], 82.8%; in [16] it was 40.4%.
In the case of `CCCCC[C@H](O)C/C=C1/C(=O)C=C[C@@H]1C/C=C\CCCC(=O)O`, the growth in [1] is 33.7%; in test [2], 152%; in [3], 77.8%; in test [4] it was 118%; in [6], 22.2%; in test [7], 95.6%. For the same compound, the growth in [8] is 54.4%; in [9], 50.4%; in test [10], 54.5%; in test [11] it was 36.9%; in [12] it was 51.9%; in test [13], 19%. In addition, the growth in test [14] is 44.5%; in test [15] it was 76.5%; in test [16], 50.9%.
Take `CCOC(=O)Nc1ccc(-c2nc(-c3cccc(OCCN4CCOCC4)c3)c(-c3ccnc(Br)c3)[nH]2)cc1`: the growth is 43.8% in [1]; 66.9% in [2]; 52.7% in [3]; 80.8% in [4]; 63.6% in test [5]; 48.6% in [6]. The growth is -16.4% (active) in test [7]; 60.7% in test [8]; 35.6% in [9]; 56.4% in test [10]; 42.6% in test [12]; 11.6% in test [13]. Besides, the growth in [14] is 30.9%; in test [15] it was 38.5%; in test [16], 20.2%.
With `C=C1C(=O)O[C@H]2[C@H]1CC/C(COC(=O)CCSSCCC(=O)OC/C1=C/CC[C@@]3(C)O[C@H]3[C@H]3OC(=O)C(=C)[C@@H]3CC1)=C\CC[C@@]1(C)O[C@@H]21`, the growth in test [17] is -23.5% (active); in test [2], 17.7%; in test [3] it was 29.9%; in test [4], 89.9%; in [5], -49.6% (active); in test [6] it was -35.8% (active). Also, the growth is 7.57% (active) in test [7]; 50.5% in test [8]; -8.54% (active) in [9]; -78.5% (active) in test [10]; 10.8% in test [11]; -77.7% (active) in test [12]. Also, the growth in test [13] is -49.4% (active); in test [14], -90.2% (active); in [15] it was 67%; in test [16], 51.6%.
For `O=c1c2cccc(Cl)c2sc2c(NCCCNCCO)nc3ccccc3c12`, the growth in [1] is 27%; in [2], 62.5%; in [3], 11.1%; in test [4] it was 53.2%; in test [5], 15.3%; in test [6], -7.4% (active). Further, the growth in [7] is 20.3%; in test [8] it was 38.4%; in test [9], 42.7%; in test [10] it was 80.1%; in [11], -87.1% (active); in test [12] it was -97.6% (active). Besides, the growth in test [13] was 15.3%; in test [14], -58.9% (active); in test [15], -88% (active); in test [16], -62.1% (active).
